Measured values as given in PubChem BioAssay AID651815 (National Center for Advancing Translational Sciences (NCATS), 2012).
The whole screen tested about 2,100 compounds, of which about 1,100 (52%) were called active. Inconclusive results (about 29%) are left out. The call rests on the fitted dose curve; in most records, active means well fitted inhibition curve with a large enough effect; inconclusive means small, poorly fitted or top-dose-only effect; inactive means no such curve, though single readings can be large or run the other way. The set was probably picked from earlier hits. The list shows a part of the results.

The compounds below were run against DNA dC->dU-editing enzyme APOBEC-3F (Homo sapiens) (UniProt Q8IUX4) (assay: qHTS for inhibitors of Vif-A3F interactions: Cherry picks counterscreen). Conditions: HeLa A3F-eYFP/Vif cells, eYFP fluorescence, 24 h; series mostly up to 46.1 µM.
Method in brief: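 Rescue of Vif-driven A3F-eYFP degradation read as cellular eYFP fluorescence after 24 h compound exposure (several concentrations) in stable HeLa cells; MG132 (2 mM stock) as positive control.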
Further: nearly all actives have a fitted effect of over 65% in size.
Potency means the concentration at half of the fitted maximal effect.

Sequence of DNA dC->dU-editing enzyme APOBEC-3F (Homo sapiens) (Q8IUX4 whole entry, looked up): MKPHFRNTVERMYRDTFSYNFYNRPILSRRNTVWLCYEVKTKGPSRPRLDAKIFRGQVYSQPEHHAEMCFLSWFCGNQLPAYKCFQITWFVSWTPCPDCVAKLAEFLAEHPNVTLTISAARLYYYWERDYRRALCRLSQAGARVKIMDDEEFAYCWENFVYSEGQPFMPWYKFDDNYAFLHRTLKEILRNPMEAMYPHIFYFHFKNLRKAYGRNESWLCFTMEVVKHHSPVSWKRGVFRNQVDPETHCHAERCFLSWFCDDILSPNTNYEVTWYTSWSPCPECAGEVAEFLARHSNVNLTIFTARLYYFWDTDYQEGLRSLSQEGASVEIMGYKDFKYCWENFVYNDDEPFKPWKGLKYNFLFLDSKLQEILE

| SMILES | Potency |
| --- | --- |
| CCCC(=O)NC1=C(Cl)C(=O)c2ccccc2C1=O | inactive |
| Cc1ccc2c(CC(=O)NCc3ccco3)coc2c1C | 9.94 µM (active) |
| Cc1ccc2nc(/C(C#N)=C/c3ccc(-c4ccccc4C(=O)O)o3)[nH]c2c1 | 4.61 µM (active) |
| CN(C)S(=O)(=O)c1ccc2c(c1)/C(=C/c1cc3c([nH]1)CCCC3)C(=O)N2 | 2.23 µM (active) |
| COc1cccc(CNCCSc2nnnn2C)c1OCc1ccc(F)cc1 | inactive |
| CCC(C)Sc1ccc(-c2nc3cc(C)ccn3c2NC2CCCCC2)cc1 (stereo unspecified) | inactive |
| O=[N+]([O-])c1ccc(N/N=C/c2c[nH]c3ccccc23)cc1 | 16.4 µM (active) |
| COc1ccc(NC(=O)C2Cc3c(-c4cccc(C(C)=O)c4)ccnc3O2)cc1 (stereo unspecified) | 3.53 µM (active) |
| COC(=O)c1sccc1S(=O)(=O)N(CC(=O)Nc1cc(F)ccc1F)c1ccc(C)c(C)c1 | inactive |
| C[n+]1ccc(/C=C/c2c[nH]c3ccccc23)cc1 | 6.51 µM (active) |
| CCOc1ccc(C(=O)COC(=O)Cc2n[nH]c(=O)c3ccccc23)cc1 | 4.44 µM (active) |
| COc1cc2c3nnc(-c4ccc(F)cc4)c-3cn(Cc3ccccc3F)c2cc1OC | 16.4 µM (active) |
| CCOc1ccccc1N1CC(c2nc3ccccc3n2Cc2c(C)cc(C)cc2C)CC1=O (stereo unspecified) | inactive |
| O=[N+]([O-])c1ccccc1S(=O)(=O)Nc1ccc(-c2ccc(N3CCOCC3)nn2)cc1 | inactive |
| Cc1noc(C)c1CSc1nc2ccccc2c(=O)n1-c1ccccc1 | 3.53 µM (active) |
| CN(C)c1ccc(/C=C(/C#N)C(=O)Nc2nc3c(s2)CCN(Cc2ccccc2)C3)cc1 | 0.314 µM (active) |
| Cc1ccc2nc(/C(C#N)=C/c3ccc(-c4ccc(C(=O)OC(C)C)cc4)o3)[nH]c2c1 | 8.2 µM (active) |
| CC12CC3CC(C)(C1)CC(C(=O)NC(=S)N1CCOCC1)(C3)C2 | inactive |
| Cc1[nH]c2ccccc2c1/C=C/c1ccc2ccccc2n1 | 18.4 µM (active) |
| COc1ccc(-c2ccc3c(c2)S(=O)(=O)c2cccc(C(=O)NCc4cccc(OC(F)(F)F)c4)c2C3=O)cc1OC | 3.66 µM (active) |
| CCN(CC)c1cc(C)c(/C=C/c2ccnc3ccccc23)cc1C | 20.6 µM (active) |
| Cc1ccc(Cl)cc1NC(=O)Nc1cn(CC(C)C)c(=O)c2ccccc12 | inactive |

| SMILES | Potency |
| --- | --- |
| CC(=O)N/N=C/c1cc(C(C)(C)C)cc(/C=N/NC(C)=O)c1O | 23.1 µM (active) |
| O=C(NCc1ccco1)C1Cc2c(-c3cccc(F)c3)ccnc2O1 (stereo unspecified) | 2.8 µM (active) |
| CCOc1cccc(-n2nnnc2-c2ccc(OC)cc2)c1 | 4.44 µM (active) |
| CCN1C(=O)/C(=C/C=C2\N(CC)c3cc(S(=O)(=O)N(C)C)ccc3N2c2ccccc2)SC1=S | 6.27 µM (active) |
| CCCCN(C(=O)c1ccc([N+](=O)[O-])s1)c1c(N)n(CCCC)c(=O)[nH]c1=O | inactive |
| O=C(N/N=C/c1ccc2c(c1)OCO2)c1cc(-c2ccco2)nc2ccccc12 | 12.5 µM (active) |
| COc1ccccc1N1CCN(C(=O)c2ccc3ncsc3c2)CC1 | inactive |
| CC1(C)Cc2nc3sc4c(SCC(=O)NCc5ccco5)ncnc4c3cc2CO1 | 5.59 µM (active) |
| COc1ccc(S(=O)(=O)Nc2cccc(-c3ccc4nncn4n3)c2)cc1F | 1.98 µM (active) |
| Cc1cccc2c(=O)n3c(cc12)-c1[nH]c2ccccc2c1CC3 | 16.4 µM (active) |
| COc1ccc(COc2cc(-c3cccc(OC)c3)nc3ccc(NC(=O)c4ccc(OC)cc4)cc23)cc1 | 6.27 µM (active) |
| COc1ccc2oc(=Nc3ccccc3)c(-c3nc4ccccc4[nH]3)cc2c1 | 20.6 µM (active) |
| Cn1ncc(N=Cc2c(O)ccc3ccccc23)c1C(=O)Nc1cccc(Cl)c1 | 14.6 µM (active) |
| COc1ccc(-c2cnc3c(c2)CCC3(C#N)C#N)cc1 | 14 µM (active) |
| Cc1csc(NC(=O)CCC(=O)N(CC(=O)NC2CCCC2)Cc2ccccc2)n1 | inactive |
| Cc1ccc(N2C(=O)CS/C2=C(\C(Cl)=C(Cl)Cl)[N+](=O)[O-])cc1 | inactive |
| CCC1=Nc2cc(C(=O)NCc3cccnc3)ccc2Sc2ccc(C)cc21 | 5.59 µM (active) |
| COc1cc(Nc2nc3ccccc3n3nnnc23)cc(OC)c1OC | 13 µM (active) |
| Nc1c(C(=O)Nc2nc3ccccc3s2)sc2nc(-c3cccs3)ccc12 | 18.4 µM (active) |
| COc1cc(/C=N\Nc2ccc([N+](=O)[O-])cc2)ccc1OCC(=O)Nc1ccc(C)c(C)c1 | 0.651 µM (active) |
| COC(=O)c1sc2cc([N+](=O)[O-])cc(SCC(C)C)c2c1N | 11.6 µM (active) |
| Cc1ccc2[nH]c(C)c(/C=C/c3cc[n+](C)cc3)c2c1 | 1.77 µM (active) |

| SMILES | Potency |
| --- | --- |
| O=C(NCc1ccc2c(c1)OCO2)c1cc([N+](=O)[O-])ccc1N1CCCCC1 | 1.58 µM (active) |
| CC[n+]1ccccc1/C=C/c1ccc(N(C)C)cc1 | 23.1 µM (active) |
| Cc1cc2nc(SCCOC(=O)Nc3cccc(Cl)c3)nc(C)c2cc1C | inactive |
| CCn1c2ccccc2c2cc(NC(=O)CNCc3ccccc3OC)ccc21 | 4.98 µM (active) |
| COc1cccc(-c2ccc3c(N)c(C(=O)c4ccc(Cl)cc4)sc3n2)c1 | 16.4 µM (active) |
| CN(C)c1ccc(/C=C/c2cc[n+](C)cc2)cc1 | 17.7 µM (active) |
| CCCCOc1ccc(-c2cc(C(F)(F)F)c(C#N)c(SCC(=O)O)n2)cc1 | 18.4 µM (active) |
| Cc1cc2oc3ccc(NCCCn4ccnc4)cc3c(=O)c2cc1C | inactive |
| CNc1ccc(/C=C/c2ccnc3ccccc23)cc1 | 20.6 µM (active) |
| CCCCCCN1C[C@H](O)[C@@H](n2cc(COC(=O)c3ccccc3)nn2)C[C@@H]1c1ccc(C)cc1 | inactive |
| CCN(CC)C(=O)c1ccc(/C=C/c2c[nH]c3ccccc23)[n+](C)c1 | 16.4 µM (active) |
| C=C(C(=O)c1ccccc1)C(C(=C)C(=O)c1ccccc1)c1ccc(OC)cc1 | 3.96 µM (active) |
| Cc1ccc2oc(/N=C(\N)NC(=O)C(C)(C)C)nc2c1 | inactive |
| CCSC1=N/C(=C\C=C2/Oc3ccccc3N2CC)C(=O)S1 | 14.6 µM (active) |
| N#CCc1ccc(NC(=O)/C=C/c2ccc([N+](=O)[O-])o2)cc1 | 11.6 µM (active) |
| Cc1cc(NC(=O)NC(=O)c2ccccc2NC(=O)C(C)N)ccc1Oc1ncc(Br)cn1 (stereo unspecified) | 3.14 µM (active) |
| Cc1cc(=O)oc2cc(OCC(=O)N3c4ccccc4CC3C)ccc12 (stereo unspecified) | 3.53 µM (active) |
| CN1CCN(c2nc3ccccc3nc2NS(=O)(=O)c2ccc(Br)cc2)CC1 | 18.4 µM (active) |
| CCCOc1cc(N(CC)CC)ccc1/C=C(/C#N)c1nc2ccc(C)cc2[nH]1 | inactive |
| COc1ccc(-c2coc3cc4oc(=O)cc(-c5ccccc5)c4cc23)cc1F | 1.98 µM (active) |
| COc1cc(C(=O)c2ccc3c(c2)OCO3)cc(OC)c1OC | 7.04 µM (active) |
| O=C(Cc1n[nH]c(=O)c2ccccc12)OCC(=O)c1ccc2c(c1)OCCO2 | 2.8 µM (active) |
